This passage reports Potency, outcome and activation results from PubChem BioAssay (Tox21).

The nature of experiment [1]: qHTS assay for small molecule agonists of the p53 signaling pathway (AID 651631; calls by dose curve; also: nearly all actives have a fitted effect of over 15% in size). The procedure, abridged:
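We treat p53RE-bla HCT-116 cells with compounds for 16 h at 37 °C, add LiveBLAzer B/G FRET substrate for 2 h at room temperature, and measure fluorescence intensity.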
On the technique in general: Quantitative high-throughput screening tests each substance at several concentrations.

A short description of experiment [2]: qHTS assay for small molecule agonists of the p53 signaling pathway - cell viability (AID 651633; calls by dose curve;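 also: p53RE-bla HCT reporter cells with a stable beta-lactamase p53 reporter; nearly all actives have a fitted effect of over 30% in size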). The procedure, abridged:
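Viability counter-read: CellTiter-Glo luminescence (30 min, room temperature) in the same p53RE-bla plates. These plates had been exposed to compounds for 16 h at 37 C.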

The nature of experiment [3]: qHTS assay for small molecule disruptors of the mitochondrial membrane potential - cell viability (AID 720634; calls by dose curve;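 also: human HepG2 liver cancer cells; nearly all actives have a fitted effect of over 20% in size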). In short, it runs like this: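 HepG2, 1 hr compound, 37 C. ATP luminescence via CellTiter-Glo, 30 min RT, same well as m-MPI.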
Experiment [4] is described as follows: qHTS assay for small molecule disruptors of the mitochondrial membrane potential (AID 720635). Also: potency is read from the fitted curve at half-maximal effect. In short, it runs like this:
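Mitochondrial membrane potential tracked with Mito-MPS dye, red aggregates (ex 540/em 590 nm) against green monomers (ex 490/em 535 nm). Compound treatment 1 hr at 37C, dye 30 min in HepG2.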

Experiment [5] can be described thus: qHTS assay to test for compound auto fluorescence at 535 nm (green) in HepG2 cells (AID 720675).
Experiment [6] can be described thus: qHTS assay to test for compound auto fluorescence at 460 nm (blue) in HEK293 cells (AID 720678). In short, it runs like this:
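Blue read-out at excitation 405 nm and emission 460 nm follows overnight compound exposure of HEK293 cells at 37C in 5% CO2. Activity is given as auto fluorescence equivalency to triamterene.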

Experiment [7] is described as follows: qHTS assay to test for compound auto fluorescence at 590 nm (red) in HEK293 cells (AID 720679). In short, it runs like this: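 Red channel, Ex/Em 540/590nm; signal expressed as equivalency to Rose Bengal sodium. HEK293, 2,000 cells/well, 10% dialyzed FBS; 23 nL compound pinned after 4-5 hr attachment; overnight 37C/5% CO2 before reading.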
The nature of experiment [8]: qHTS assay to test for compound auto fluorescence at 535 nm (green) in HEK293 cells (AID 720680).
The nature of experiment [9]: qHTS assay to test for compound auto fluorescence at 460 nm (blue) in HEK293 cell free culture (AID 720681). In short, it runs like this:
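Blue fluorescence (Ex 405/Em 460 nm, triamterene-equivalent) was read immediately after pin transfer of compound or DMSO into medium (DMEM, 10% FBS) without cells.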

Experiment [10] is described as follows: qHTS assay to test for compound auto fluorescence at 535 nm (green) in HEK293 cell free culture (AID 720682). The procedure, abridged: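 Green-channel intensity (Ex/Em 485/535 nm) was recorded from compound-treated wells containing only DMEM with 10% FBS. Fluorescein provided the equivalency standard.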
Experiment [11] is described as follows: qHTS assay to test for compound auto fluorescence at 590 nm (red) in HepG2 cell free culture (AID 720684). The procedure, abridged:
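Plate contents were MEM with 10% FBS plus test compound or DMSO, no cells. Fluorescence was recorded with 540 nm excitation and 590 nm emission.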

A short description of experiment [12]: qHTS assay to test for compound auto fluorescence at 460 nm (blue) in HepG2 cell free culture (AID 720685). In short, it runs like this:
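Compound (23 nL) or DMSO pinned into cell-free MEM with 10% FBS; blue fluorescence read at 405/460 nm excitation/emission, expressed as auto-fluorescence equivalency to triamterene.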

A short description of experiment [13]: qHTS assay to test for compound auto fluorescence at 535 nm (green) in HepG2 cell free culture (AID 720686).
A short description of experiment [14]: qHTS assay to test for compound auto fluorescence at 460 nm (blue) in HepG2 cells (AID 720687). The procedure, abridged:
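Blue-channel autofluorescence (Ex/Em 405/460 nm, triamterene-equivalent) was measured after 1 hr compound exposure at 37 C, 5% CO2. Cells were HepG2, plated overnight at 37 C in MEM plus 10% FBS.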

Experiment [15] is described as follows: qHTS assay for small molecules that induce genotoxicity in human embryonic kidney cells expressing luciferase-tagged ATAD5 - cell viability (AID 651634; calls by dose curve; also: nearly all actives have a fitted effect of over 25% in size). The procedure, abridged:
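Viability read: CellTiter-Fluor fluorescence, 30 min at 37C. Cells: HEK293T, luciferase-tagged ATAD5. Exposure: 15.5 hr, 37C, 5% CO2, compound or DMSO vehicle.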

A short description of experiment [16]: qHTS assay to test for compound auto fluorescence at 590 nm (red) in HepG2 cells (AID 720674). In short, it runs like this:
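Red autofluorescence (Ex/Em 540/590 nm, Rose Bengal sodium equivalents) was measured in HepG2 cells, 2,000 per well in MEM plus 10% FBS, plated overnight at 37 C. Readings were taken 1 hr after adding 23 nL compound or DMSO, at 37 C and 5% CO2.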

A short description of experiment [17]: qHTS assay to test for compound auto fluorescence at 590 nm (red) in HEK293 cell free culture (AID 720683). The procedure, abridged: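 Red-channel autofluorescence of compounds in culture medium (DMEM, 10% FBS), no cells, measured at 540/590 nm. Rose Bengal sodium is the reference fluorophore for equivalence.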
Experiment [18] concerns the target Glucocorticoid receptor (Homo sapiens) (UniProt P04150). As to the kind of experiment: qHTS assay to identify small molecule agonists of the glucocorticoid receptor (GR) signaling pathway (AID 720691; active = well fitted activation curve with a large enough effect in the signal ratio in the repeat runs, not every such curve was filed as active; inconclusive = weak or mixed curves, or effect the other way; inactive = no such curve, though single readings can be large or run the other way; the % refers to the signal ratio). Conditions: GR-bla HeLa, beta-lactamase reporter ratio, 18 h. In short, it runs like this: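 qHTS in GR-bla HeLa cells: 4 h settling at 37 C/5% CO2, 18 h compound incubation at 37 C, 2 h LiveBLAzer B/G FRET substrate at room temperature, fluorescence intensity measured.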

Experiment [19] shares this target. Nature of the experiment: qHTS assay to identify small molecule antagonists of the glucocorticoid receptor (GR) signaling pathway (AID 720692; active = well fitted inhibition curve with a large enough effect in the signal ratio in the repeat runs, not every such curve was filed as active; inconclusive = weak or mixed curves, or effect the other way; inactive = no such curve, though single readings can be large or run the other way; the % refers to the signal ratio). In short, it runs like this: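 Inhibition of glucocorticoid signalling is measured in HeLa cells with a GRE-controlled beta-lactamase reporter; cells are co-treated with compound and 5 nM dexamethasone (final) for 18 h before FRET substrate readout.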

[20] abbreviates: activation: at 62.4 µM (top of the series).

A number with no mark means an inactive call. Some compounds were tested as several samples or in several runs, with calls that do not always agree. The source made the active and inactive calls. Unless noted, calls follow the shape of the dose curve; as a rule, active = well fitted curve in the direction sought with a large enough effect in the repeat runs; inconclusive = weak or mixed curves; inactive = no such curve, though single readings can be large; an effect the other way counts as inactive or inconclusive.
% is scaled to controls: 0 for no effect and ±100 for the full control effect.

Chain of Glucocorticoid receptor (Homo sapiens) (P04150 whole entry, looked up): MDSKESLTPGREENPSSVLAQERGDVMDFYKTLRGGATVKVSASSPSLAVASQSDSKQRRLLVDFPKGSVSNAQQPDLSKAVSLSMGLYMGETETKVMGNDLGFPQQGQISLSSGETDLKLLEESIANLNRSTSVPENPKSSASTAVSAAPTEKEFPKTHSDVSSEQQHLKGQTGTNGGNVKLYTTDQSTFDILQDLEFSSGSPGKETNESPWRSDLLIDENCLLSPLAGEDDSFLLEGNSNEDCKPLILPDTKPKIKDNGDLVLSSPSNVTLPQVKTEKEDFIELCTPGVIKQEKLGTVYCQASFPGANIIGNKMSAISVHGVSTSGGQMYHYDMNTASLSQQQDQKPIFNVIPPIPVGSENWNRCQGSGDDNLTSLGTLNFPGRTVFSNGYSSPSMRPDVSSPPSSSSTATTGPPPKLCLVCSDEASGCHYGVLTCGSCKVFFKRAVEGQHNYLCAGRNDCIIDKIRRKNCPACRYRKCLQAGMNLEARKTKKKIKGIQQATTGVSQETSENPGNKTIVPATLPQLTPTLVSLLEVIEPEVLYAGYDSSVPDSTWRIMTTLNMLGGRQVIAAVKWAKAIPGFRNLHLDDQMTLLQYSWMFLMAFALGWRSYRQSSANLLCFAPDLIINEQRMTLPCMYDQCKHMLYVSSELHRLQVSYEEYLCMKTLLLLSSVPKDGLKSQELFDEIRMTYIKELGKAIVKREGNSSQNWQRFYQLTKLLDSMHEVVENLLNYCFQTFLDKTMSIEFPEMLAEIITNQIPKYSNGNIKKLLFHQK

Take `CCCCCCCCCCCCc1ccccc1`: the Potency entry in experiment [1], in [2], in experiment [3] and in experiment [4] was “inactive” in each case. For the same compound, the compound was called inactive in experiment [5], in [6], in experiment [7], in experiment [8], in experiment [9] and in experiment [10]. Also, the call in experiment [11], in experiment [12], in experiment [13] and in [14] was inactive.
For `FC(F)(F)c1ccc(Cl)c(Cl)c1`, the Potency result in [1], in [2], in experiment [15], in [3], in [4] and in [18] (setting [20]) was “inactive” throughout. In addition, the Potency result in experiment [19] was “inactive”. Besides, the call in experiment [16], in experiment [5], in [6], in experiment [7], in experiment [8] and in experiment [10] was inactive. In addition, the compound was classed as inactive in experiment [17], in [11], in experiment [12], in experiment [13] and in experiment [14].
In the case of `Cc1cccc(O)c1`, the Potency result in [1], in experiment [2], in experiment [3], in [4], in experiment [18] (setting [20]) and in experiment [19] was “inactive” in each case. For the same compound, the result in experiment [16], in experiment [5], in experiment [6], in experiment [7], in experiment [8] and in experiment [9] was inactive. Besides, the result in experiment [10], in [11], in experiment [12], in experiment [13] and in experiment [14] was inactive.
Take `COCCCOc1ccnc(CS(=O)c2nc3ccccc3[nH]2)c1C` (stereo not drawn): the Potency entry in [1], in [2], in experiment [3] and in experiment [19] was “inactive” in each case. The outcome in [16], in [5], in experiment [6], in experiment [7], in experiment [8] and in experiment [9] was inactive. In addition, the compound was classed as inactive in experiment [10], in experiment [17], in experiment [11], in [12], in experiment [13] and in experiment [14]. Also, the activation is 16.4% [inconclusive] (active) in experiment [18] (setting [20]) and -5.49% in experiment [18] (at 62.4 µM (top of the series)).
With `CN(C)CCCN`, the Potency result in experiment [1], in experiment [2], in experiment [15], in experiment [3], in experiment [4] and in experiment [18] (setting [20]) was “inactive” throughout. In experiment [19], the Potency result is “inactive”. The outcome in experiment [5], in [6], in [7], in [8], in [10] and in experiment [17] was inactive. Also, the compound was classed as inactive in experiment [11], in experiment [12], in experiment [13] and in experiment [14].
For `CC(=O)Nc1cccc(O)c1`, the Potency result in experiment [1], in experiment [2], in [3] and in [4] was “inactive” throughout. Moreover, the call in experiment [5], in [6], in experiment [7], in experiment [8], in [9] and in experiment [10] was inactive. Also, the compound was classed as inactive in experiment [11], in experiment [13] and in experiment [14].
Turning to `C=CCOC(=O)c1ccccc1C(=O)OCC=C`, the Potency result in experiment [1], in experiment [2], in experiment [15] and in [3] was “inactive” throughout. Besides, the compound was called inactive in experiment [16], in experiment [5], in experiment [6], in [7], in experiment [9] and in experiment [10]. Moreover, the compound was called inactive in experiment [11], in [13] and in [14].
Regarding `Nc1ccccc1[N+](=O)[O-]`, the Potency entry in experiment [1], in experiment [2], in experiment [15], in experiment [3], in [18] (setting [20]) and in experiment [19] was “inactive” each time. Besides, the Potency in [4] is 48.6 µM (active). Besides, the compound was called inactive in experiment [16], in experiment [5], in [6], in [7], in experiment [9] and in [10]. Moreover, the compound was classed as inactive in experiment [17], in [11], in experiment [12], in [13] and in experiment [14].
